Assay results reported in PubChem BioAssay AID651592 (Sanford-Burnham Center for Chemical Genomics, 2012).
Active and inactive are the calls of the source.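 How the source made its calls: active means NF-kB reporter IC50 at most 10 µM, IL-8 IC50 within fivefold of it with bacterial filtrate but not with TNF-alpha; inactive means the rest.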

Assay: inhibitors of NFkB activation in CF airway cells, SAR follow-up, KKLEB cells, panel, IL8 HTRF, NFkB-GFP (AID 651592);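 further: immortalized cystic fibrosis airway epithelial KKLEB cells with an NF-kB GFP reporter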
Conditions: PAF/TNFa-induced NFkB-GFP / IL8 HTRF, CF-PAF assay, mean of runs

Structure (SMILES)	outcome
O=C(Nc1ccc(N2CCN(C(=O)c3ccccc3Cl)CC2)cc1)c1cccnc1	inactive
O=C(Nc1ccc(N2CCN(C(=O)c3ccccc3Cl)CC2)cc1)c1cncc(Br)c1	active
O=C(Nc1ccc(N2CCN(C(=O)c3ccc(F)cc3)CC2)cc1)c1ccccn1	inactive
O=C(Nc1ccc(N2CCN(C(=O)c3ccccc3Cl)CC2)cc1)c1cc(Br)cc(Br)c1	inactive
Cc1ccc(NCc2cc3c(C(C)(C)C)nn(-c4ccccc4)c3[nH]c2=O)cc1	inactive
CCOc1ccc(NCc2cc3c(-c4ccc(OC)c(OC)c4)nn(-c4ccccc4)c3[nH]c2=O)cc1	inactive
O=C(Nc1ccc(N2CCN(C(=O)c3ccccc3F)CC2)cc1)c1ccncc1	inactive
O=C(Nc1ccc(N2CCN(C(=O)c3ccccc3F)CC2)cc1)c1cccc(Br)c1	inactive
Cc1ccc(CNCc2cc3c(C(C)(C)C)nn(-c4ccccc4)c3[nH]c2=O)cc1	inactive
O=C(Nc1ccc(N2CCN(C(=O)c3ccccc3)CC2)cc1)c1cncc(Br)c1	active
CCOc1ccc(NCc2cc3c(C(C)(C)C)nn(-c4ccccc4)c3[nH]c2=O)cc1	inactive
O=C(Nc1ccc(N2CCN(C(=O)c3ccccc3F)CC2)cc1)c1cccnc1	inactive
CCOc1ccc(NCc2cc3c(C)nn(-c4ccccc4)c3[nH]c2=O)cc1	inactive
O=C(Nc1ccc(N2CCN(C(=O)c3ccccc3F)CC2)cc1)c1ccccn1	inactive
O=C(Nc1ccc(N2CCN(C(=O)c3ccccc3Cl)CC2)cc1)c1ccccn1	inactive
O=C(Nc1ccc(N2CCN(C(=O)c3ccccc3F)CC2)cc1)c1ccccc1	inactive
